Growth data for 15 molecules are collected here from PubChem BioAssay (NCI).

The panel holds about 83,000 compounds, 20% with a hit somewhere; the sample as a whole holds those more often.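 In brief: 96-well plates, 48 h treatment, single concentration, percent growth endpoint.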 Values without a mark were called inactive. Activity calls are given as the source filed them. How the source made its calls: active means growth percent below 10; inactive means the rest.

Among the test systems are T-47D breast; BT-549 breast; MDA-MB-435 melanoma; SW-620 colon; MCF7 breast; HCT-116 colon; HCC-2998 colon; KM12 colon.
Common to all, as to assay: NCI-60 one-dose screen, 48 h (100 = growth as untreated, 0 = no growth, -100 = all killed)
What all share (conditions): 10 µM

Consider `CCC(OC(=O)CC(C)C)c1ccccc1` (stereo not given), for which the growth in the test with T-47D breast is 84.5%; in the test with BT-549 breast it was 101%; with MDA-MB-435 melanoma it was 104%; in the test on SW-620 colon, 105%; in the test on MCF7 breast, 94.3%; with HCT-116 colon it was 107%. Besides, the growth in the test on HCC-2998 colon is 101%; with KM12 colon it was 107%.

For `O=C(Nc1cccc(F)c1)Nc1cccc(Cl)c1`, the growth with T-47D breast is 76.5%; in the test on BT-549 breast, 104%; in the test on MDA-MB-435 melanoma, 89.9%; in the test with SW-620 colon, 74%; with MCF7 breast, 87.8%; with HCT-116 colon it was 92.3%. The growth is 89.9% in the test with HCC-2998 colon and 47.6% with KM12 colon.

For the molecule `COc1ccc(-c2nnc(COc3ccc(NC(=O)Nc4cccc(C(F)(F)F)c4)cc3F)o2)cc1`, the growth in the test with T-47D breast is 34.8%; with BT-549 breast, 82.7%; with MDA-MB-435 melanoma, 61.6%; in the test on SW-620 colon it was 54.3%; with MCF7 breast it was 88.7%; in the test with HCT-116 colon it was 56.7%. In addition, the results for the growth in the test with HCC-2998 colon and in the test with KM12 colon were 50.9% and 24%, respectively.

In the case of `Cc1ccc(NS(=O)(=O)c2ccccc2)c(NS(=O)(=O)c2ccccc2)c1`, the growth is 101% with T-47D breast; 104% in the test with BT-549 breast; 106% in the test with MDA-MB-435 melanoma; 95.1% with SW-620 colon; 104% with MCF7 breast; 93.7% in the test on HCT-116 colon. Moreover, the growth in the test with HCC-2998 colon is 106%; with KM12 colon, 103%.

Take `CCOC(=O)c1c(C(F)(F)F)n([O-])c2ccc(OC)cc2[n+]1=O`: the growth with T-47D breast was 12%; with BT-549 breast, -3.39% (active); with MDA-MB-435 melanoma, 23.6%; in the test with SW-620 colon, 30.2%; in the test on MCF7 breast, 31.9%; with HCT-116 colon it was 29.4%. The growth was 43.8% in the test with HCC-2998 colon and 43.7% in the test with KM12 colon.

Take `CC(=O)c1ccc(NCn2nc(-c3ccc(Cl)cc3)oc2=S)cc1`: the growth was 80% in the test with T-47D breast; 99.1% in the test with BT-549 breast; 105% in the test with MDA-MB-435 melanoma; 104% in the test with SW-620 colon; 95.7% in the test with MCF7 breast; 93.3% with HCT-116 colon. Moreover, the growth in the test with HCC-2998 colon was 99.7%; in the test on KM12 colon, 93.1%.

For `COc1cccc2c1C(=O)c1c(O)c3c(c(O)c1C2=O)C[C@@](O)(C(=O)COC(=O)c1cccnc1)C[C@@H]3OC1CC(N)C(O)C(C)O1` (stereo not given in full), the growth with T-47D breast was -2.37% (active); in the test with BT-549 breast it was 5.42% (active); in the test with MDA-MB-435 melanoma it was -87.5% (active); with SW-620 colon, 3.34% (active); in the test on MCF7 breast it was 4.11% (active); in the test on HCT-116 colon, 6.26% (active). Also, the results for the growth in the test with HCC-2998 colon and in the test with KM12 colon were -50.3% (active) and -0.352% (active), respectively.

Turning to `COc1cccc(C(=O)N(c2ccc(F)c(F)c2)C(C(=O)NC(C)(C)C)c2cc3c(C)cc(C)cc3nc2Cl)c1` (stereo not given), the growth is 46.6% with T-47D breast; 90.7% in the test on BT-549 breast; 63.2% in the test on MDA-MB-435 melanoma; 78.6% with SW-620 colon; 45.6% in the test with MCF7 breast; 34.8% with HCT-116 colon. In addition, the growth in the test with HCC-2998 colon is 88.3%; in the test on KM12 colon, 60.2%.

As for `O=C(c1ccc(Cl)cc1)c1no[n+]([O-])c1C(=O)c1ccc(Cl)cc1`, the growth in the test on T-47D breast was 89.6%; with BT-549 breast, 98.7%; with MDA-MB-435 melanoma, 89.8%; in the test on SW-620 colon, 44.2%; with MCF7 breast it was 92.1%; in the test on HCT-116 colon, 49%. The growth is 113% in the test on HCC-2998 colon and 88.5% in the test with KM12 colon.

Turning to `Cc1nc2sccn2c1-c1csc(Nc2cccc(Cl)c2C)n1`, the growth is 36.2% in the test on T-47D breast; 43.9% in the test with BT-549 breast; 7.55% (active) with MDA-MB-435 melanoma; 49.1% in the test on SW-620 colon; 38.1% with MCF7 breast; 46.1% in the test on HCT-116 colon. Also, the values for the growth in the test with HCC-2998 colon and in the test on KM12 colon were 69% and 50.8%, respectively.

For `Cc1cc(C)c(C(=O)OC(C)CNC2CCCCC2)c(C)c1` (stereo not given), the growth in the test with T-47D breast was 100%; with BT-549 breast, 92.4%; in the test with MDA-MB-435 melanoma, 90.8%; with SW-620 colon it was 100%; in the test on MCF7 breast, 97.8%; in the test on HCT-116 colon, 86.3%. The growth with HCC-2998 colon was 103%; with KM12 colon, 98.2%.

Regarding `CCN(CC)CCOC(=O)c1ccc(N=Nc2ccc(O)c(OC)c2)cc1`, the growth is 86.6% in the test on T-47D breast; 101% in the test with BT-549 breast; 103% in the test with MDA-MB-435 melanoma; 103% with SW-620 colon; 95.6% in the test on MCF7 breast; 93.9% with HCT-116 colon. The growth in the test on HCC-2998 colon and in the test on KM12 colon was 103% in each case.

`Nc1nsc(C(=O)c2ccc(O)cc2)n1`: the growth in the test on T-47D breast is 94.2%; in the test on BT-549 breast, 102%; with MDA-MB-435 melanoma, 104%; with SW-620 colon, 108%; in the test on MCF7 breast, 99.3%; with HCT-116 colon it was 94.8%. The growth in the test with HCC-2998 colon is 98.7%; in the test with KM12 colon it was 100%.

With `Nc1nc(SCC#CCCl)c2[nH]cnc2n1`, the growth was 37.2% with T-47D breast; 44.8% with BT-549 breast; 46.7% in the test with MDA-MB-435 melanoma; 40.8% with SW-620 colon; 34.6% with MCF7 breast; 39% with HCT-116 colon. Moreover, the growth in the test with HCC-2998 colon was 100%; in the test on KM12 colon, 60.6%.

Turning to `COC(=O)CCCCCCCCC(C)c1ccc(C(C)=O)cc1` (stereo not given), the growth in the test with T-47D breast was 94.4%; with BT-549 breast it was 130%; in the test on MDA-MB-435 melanoma, 97.1%; in the test on SW-620 colon, 103%; in the test on MCF7 breast, 118%; in the test on HCT-116 colon, 110%. For the same molecule, the growth is 99.6% in the test on HCC-2998 colon and 103% in the test with KM12 colon.
